Among all 310,000 compounds or so, about 14,000 (4.5%) showed an effect of 50% or more. Effects have a minus sign here. The full list was thinned out, with strong results kept by preference.
Biological target: human ether-à-go-go-related gene (hERG) potassium channel (human, UniProt Q12809)
Assay: primary screen, population patch clamp on CHO cells stably expressing hERG; higher = less effect of the substance
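Further: peak tail current of the secondary pulse compared with the same well before compound.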

human ether-à-go-go-related gene (hERG) potassium channel, sequence (Q12809 whole entry, looked up): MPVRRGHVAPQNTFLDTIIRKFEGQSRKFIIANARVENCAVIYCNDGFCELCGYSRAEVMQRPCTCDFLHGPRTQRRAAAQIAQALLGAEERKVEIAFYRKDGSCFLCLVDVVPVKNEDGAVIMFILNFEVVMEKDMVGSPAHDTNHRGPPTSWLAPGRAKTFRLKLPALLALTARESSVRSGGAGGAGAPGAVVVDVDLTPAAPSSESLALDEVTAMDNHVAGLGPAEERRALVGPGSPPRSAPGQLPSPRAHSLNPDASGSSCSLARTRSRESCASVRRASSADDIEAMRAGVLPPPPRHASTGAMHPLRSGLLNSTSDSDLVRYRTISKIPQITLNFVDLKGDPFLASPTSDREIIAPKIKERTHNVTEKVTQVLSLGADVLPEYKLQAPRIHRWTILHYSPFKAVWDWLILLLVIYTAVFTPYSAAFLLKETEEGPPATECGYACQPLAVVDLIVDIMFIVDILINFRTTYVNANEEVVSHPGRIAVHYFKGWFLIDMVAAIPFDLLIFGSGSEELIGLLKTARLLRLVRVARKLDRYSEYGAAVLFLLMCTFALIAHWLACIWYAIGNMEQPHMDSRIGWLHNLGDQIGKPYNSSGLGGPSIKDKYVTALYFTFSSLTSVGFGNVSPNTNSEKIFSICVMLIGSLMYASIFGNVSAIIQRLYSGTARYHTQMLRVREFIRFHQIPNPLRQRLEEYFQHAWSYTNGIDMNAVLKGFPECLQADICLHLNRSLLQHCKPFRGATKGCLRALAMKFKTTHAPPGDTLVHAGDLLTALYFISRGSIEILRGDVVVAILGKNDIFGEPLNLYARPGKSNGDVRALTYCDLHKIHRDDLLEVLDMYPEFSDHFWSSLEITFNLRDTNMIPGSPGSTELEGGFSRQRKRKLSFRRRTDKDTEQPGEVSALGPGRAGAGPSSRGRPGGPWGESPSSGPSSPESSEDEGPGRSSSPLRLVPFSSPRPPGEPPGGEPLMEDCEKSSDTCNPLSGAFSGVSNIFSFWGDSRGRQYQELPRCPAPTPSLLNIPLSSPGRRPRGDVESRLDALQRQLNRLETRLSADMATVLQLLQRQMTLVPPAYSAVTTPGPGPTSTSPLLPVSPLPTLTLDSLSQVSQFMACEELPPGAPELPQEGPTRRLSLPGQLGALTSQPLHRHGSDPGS

Structure (SMILES)	hERG current change (%, negative = inhibition) at 10uM
OC(COC(c1ccccc1)c1ccccc1)CN1CCN(c2ccccn2)CC1 (stereo not drawn)	-74.7%
Cc1cc(C)nc(-n2nc(C)cc2NC(=O)C(C)C)n1	16.9%
CC(C)(C)n1nnnc1C(c1ccc2ncccc2c1)N1CCSCC1 (stereo not drawn)	-18.1%
Cc1ccc2c(C)c(C(=O)N(Cc3cccs3)C3CCS(=O)(=O)C3)oc2c1 (stereo not drawn)	-20.8%
Cc1ccc(S(=O)(=O)/N=C(/Nc2c(C)n(C)n(-c3ccccc3)c2=O)c2ccc(Cl)cc2)cc1	-57%
COc1ccc(C)cc1NC(=O)CN1CCN(c2ccccc2F)CC1	-10.3%
Cc1cc(C(=O)Nc2ccc3ccccc3c2)c(C)o1	6.68%
CCn1c2c(c3cc(Cl)ccc31)CCCC2=O	3.71%
O=C(CSCc1cccc(CSCC(=O)Nc2ccccc2)n1)Nc1ccccc1	-67%
Cc1ccc(CN2CCN(C(=O)CCN3C(=O)c4ccccc4C3=O)CC2)cc1	-55.4%
Cc1ccc(/C=C/C(=O)O)cc1S(=O)(=O)N(CCO)CCO	8.09%
S=C(NCc1ccco1)N1CCN(C/C=C/c2ccccc2)CC1	-56.2%
C/C=C(\C)C(=O)NNC(=O)c1sc(-c2ccccc2)nc1C	16%
CCN1CCN(c2ccc(NC(=O)c3cc(S(=O)(=O)N4CCCC4)ccc3Cl)cc2)CC1	-27.7%
CN1CCN(CCCNC(=O)c2cc3c(-c4ccc(Cl)cc4)nn(C)c3s2)CC1	-40.1%
CCc1cc2c(=O)[nH]cnc2s1	-3.48%
Cc1cc(/C=C(/C#N)C(=O)O)c(C)n1-c1cccc2ccccc12	20.1%
NS(=O)(=O)c1ccc(CCNC(=O)CCS(=O)(=O)c2ccc(Br)cc2)cc1	19.2%
O=C(CSC1=Nc2ccccc2C2=NC(CC(=O)NCc3ccco3)C(=O)N12)NCc1ccco1 (stereo not drawn)	7.61%
CNC(=O)c1nc(C)n(-c2ccc([N+](=O)[O-])cc2)n1	-3.99%
COc1ccc(Cn2nnnc2C(c2ccccn2)N2CCN(c3cc(Cl)ccc3C)CC2)cc1 (stereo not drawn)	-9.87%

Structure (SMILES)	hERG current change (%, negative = inhibition) at 10uM
CC(=O)Nc1ccc(NC(=O)c2sc(-c3ccccc3)nc2C)cc1	10.6%
COc1ccc2[nH]c3c(NCCN4CCCCC4)ncnc3c2c1	-55.9%
Nc1nc2c(Cl)ccc(Cl)c2s1	10.7%
COc1cc(NS(=O)(=O)c2ccc(N)cc2)nc(OC)n1	9.57%
CN(C)CCn1cnc2c1c(=O)[nH]c(=O)n2Cc1ccccc1.Cl	27.6%
O=C(Cn1ncc2c1-c1ccccc1OC2)N1CCN(Cc2ccccc2)CC1	-68.5%
Cc1ccc(OCC(=O)Nc2nnc(S(=O)(=O)N3CCC(C)CC3)s2)cc1	19.2%
Cc1nnc(SCC(=O)N/N=C/c2ccc(-c3ccc(C)c(Cl)c3)o2)s1	-1.51%
CCC(=O)N1CCN(c2ccccc2NC(=O)c2cccs2)CC1	-50.4%
COc1ccc2c(c1)C(c1ccc([N+](=O)[O-])cc1)=NNC(c1ccco1)=N2	-60%
Cc1ccc(CN(Cc2cccnc2)C(=S)Nc2cccc(Cl)c2C)cc1	8.32%
Cc1ccc(NC(=O)CCCn2nc(C)c3c(C)n(-c4ccccc4)nc3c2=O)cc1C	24.6%
Cc1ccc(S(=O)(=O)/C(C#N)=C/c2c(N3CC(C)OC(C)C3)nc3ccccn3c2=O)cc1 (stereo not drawn)	-46.3%
C/C(=N/Nc1ccnc2cc(Cl)ccc12)c1ccc(O)cc1	-6.2%
COc1cc(C(=O)NC2CCCC2)c(Br)c(OC)c1OC	7.61%
Cn1c(O)c(C(=Nc2ccccc2)SCc2ccccc2Cl)c(=O)n(C)c1=O	21.5%
COC1CCN(C(=O)c2ccc(OC3CCN(CCc4ccccc4)CC3)cc2)CC1	-29.8%
COCCN(C(=O)c1ccco1)c1nc(-c2ccccc2)cs1	4.36%
O=C1CCCCCN1Sc1ccccc1	12%
N=C(N)Cc1ccccc1Sc1ccccc1.O=C(O)/C=C\C(=O)O	-1.09%
CC(=O)c1cccc(NC(=O)CSc2nc(=O)n(CCN3CCOCC3)c3c2CCC3)c1	-17.6%

From article PMC4336329 (PLoS ONE, 2015)
